About 13,000 (27%) of roughly 48,000 compounds showed an effect of 50% or more. This is one part of the list.
Tested on: Wolbachia pipientis
Test: Anti-Wolbachia Cell-Based Screen
Format: functional
Set-up: scale not given: in the data most compounds retested in dose-response had high values
Conditions: 5 µM

Structure (SMILES)	Percent Effect
C[C@@H](NC(=O)c1cccn1C)c1c(-c2ccc(Cl)cc2)noc1C(=O)O	1.666%
Cn1c(C2CC2)nc2cc(NC(=O)C3(O)CCCC3)ccc21	-3.273%
O=C(Cn1cncn1)NCC1(O)CCCc2ccccc21 (stereo not given)	1.206%
CN(Cc1cc(C2CC2)[nH]n1)Cc1cc2ccc(F)cc2[nH]c1=O	-8.263%
CNC(=O)[C@@H](CC(C)C)N1CCC[C@H]1C(=O)N(C)Cc1cccnc1.Cl.Cl	6.21%
Cc1ccc(-c2noc(CN3CCC(N4CCNC4=O)CC3)n2)cc1	76.33%
Cc1nc(CN2C(=O)C[C@@H]3[C@@H]2CCN3S(=O)(=O)C2CC2)cs1	97.85%
CCc1ccc(CN2CC[C@H]3C[C@H](c4nnc(C)[nH]4)O[C@@H]3C2)o1.O=C(O)C(F)(F)F	-6.047%
COc1cc(N2C[C@@H](C)[C@](O)(C3CC3)C2)ncn1	-12.89%
Cc1ccc([C@@H]2CN(C(=O)c3cc(C)n[nH]3)C[C@H]2NC(=O)C2CC2)cc1	4.814%
CCS(=O)(=O)NC1CCCN(Cc2ccn(C)c(=O)c2)C1 (stereo not given)	5.979%
CC(C)C(=O)N1CCCC(Cc2ncccn2)C1 (stereo not given)	110.8%
O=C1N(c2ccccc2)Cc2n[nH]c(=O)n21	-1.221%
Cc1csc(CCNc2ccc(C#N)cn2)n1	-3.132%
Cc1cc(C)n(-c2ccc(NCCNS(=O)(=O)c3ccccc3)nn2)n1	5.574%
Cc1cccc(CN2CC3(CCN(C(N)=O)CC3)OCC2=O)n1	101.1%
O=C(Nc1cc(F)ccc1OCC1CCCO1)c1ccoc1 (stereo not given)	-0.8662%
COCCc1noc(CN(C)c2nccc(C)n2)n1	10.01%
CN(Cc1noc2c1CCCC2)C(=O)CN1C(=O)CSc2ccccc21	0.5887%
COC(=O)CCC(=O)N(C/C=C/c1ccccc1)CCO	-11.86%
Cc1cccc(Cn2c3c(ccc2=O)CCN(Cc2ccoc2)CC3)n1.O=C(O)C(F)(F)F.O=C(O)C(F)(F)F	0.1669%
Cc1nn(CCO)cc1CN1CCCN(C2CCCC2)CC1	15.64%
CCCC(=O)NCc1cc(Br)c(OC)c(OC)c1	-2.36%
CCC(NCc1cc[nH]n1)c1nc(C(F)(F)F)cs1 (stereo not given)	-5.752%
O=C(O)CC[C@@H]1CN(c2ccncc2)CC[C@@H]1N1CCOCC1	-3.387%

Structure (SMILES)	Percent Effect
N#Cc1ccc(N2CCCN(CC(=O)N3CCNC(=O)C3)CC2)cc1	-15.62%
COCC1CC2(CCN(Cc3ccoc3)CC2)CN1Cc1ccccn1 (stereo not given)	97.98%
CN(C)CCNC(=O)c1ccc(OC2CCN(S(C)(=O)=O)CC2)c(Cl)c1	-4.841%
COC(=O)C(NC(=O)CCOC(C)C)c1cc(F)ccc1F (stereo not given)	85.02%
C[C@@H]1CN(c2ccc(Cl)cn2)C[C@@]1(O)C1CC1	109.5%
Cc1c(CNCc2nn(-c3ccccc3)c3c2CCC3)cc(C#N)n1C	-12.67%
CN(c1nccc(-c2cnc3sccn3c2=O)n1)C1CCCCC1	92.84%
CCn1cnnc1C1CCN(C(=O)COc2ccc(Cl)cc2)CC1	6.006%
Cn1cc(-c2nc(C3CCN(S(C)(=O)=O)CC3)cc3c2ncn3C)cn1	6.413%
COc1ccc(C(=O)N2CCCCC2Cn2cccn2)c(F)c1 (stereo not given)	4.231%
O=C(NCC1(O)CCOC1)c1ccccc1Cl (stereo not given)	-4.323%
CC(C)CCn1ccc(NC2CCSC2)n1 (stereo not given)	-1.669%
Cc1ccccc1SC1CCN(C(=O)C2CNC(=O)N2)CC1 (stereo not given)	2.436%
Cc1ccccc1-c1cncc(C2CCN(C(=O)CN(C)C)CC2)n1	-14.47%
Cl.O=C(c1cccc(F)c1)N1CCCC1c1ncc2c(n1)CCNC2 (stereo not given)	105.4%
CCCn1nc2c(cc1=O)CN(Cc1ccccn1)CC2	-24.61%
O=C(NCc1cc(-c2ccccc2)no1)NCC1CCCO1 (stereo not given)	63.77%
CCCn1cc(CN2CCC(c3[nH]ncc3S(C)(=O)=O)C2)cn1 (stereo not given)	113%
CN1CCC(n2nc(Cc3cccs3)nc2-c2ccncc2)CC1	-23.96%
Cn1c(Cn2ccnc2)nnc1C1CCCN(c2ncccn2)C1 (stereo not given)	5.27%
CC(C)C(=O)N1CCC2(COCc3cnc(-c4cccnc4)nc32)C1 (stereo not given)	110.7%
CC(C)N(C(=O)Cn1c(-c2ccco2)cc2cccnc21)C(C)C.Cl	129.4%
O=C(O)C(F)(F)F.O=C(c1cccnc1)N1CCC2(CCN(C(=O)c3ccco3)CC2)C1	98.34%
CS(=O)(=O)N1CCO[C@@H]2CN(C(=O)c3cccnc3)C[C@@H]2C1	94.69%
C=Cn1ncc(CN2C[C@@H]3CCCN3C[C@@H]2CCSC)c1C	137.5%

Structure (SMILES)	Percent Effect
O=C(NCCn1cnc(C2CCCC2)cc1=O)c1ccc(=O)[nH]n1	-1.303%
CCc1ncc(C(=O)N2CCCCC2Cn2cccn2)s1 (stereo not given)	-1.613%
COCCCNc1nc(CNC(=O)C2CCC2)cc(-c2ccco2)n1	103.2%
CCC1c2cccn2CCN1S(=O)(=O)N1CCOCC1 (stereo not given)	79.2%
COc1cccc(CNCc2ccc(NC(=O)NC(C)C)cc2)c1	98.55%
CC(C)(C)c1noc(OCC(=O)NC2CCCC2)n1	-14.46%
O=c1[nH]c2nc(NCC3CCCO3)ncc2c(=O)n1-c1ccc(F)cc1 (stereo not given)	-3.035%
CNC(=O)C1(c2cnccn2)CCCN1C(=O)c1cccc(C)n1 (stereo not given)	90.25%
CN(CCCO)c1nc(-c2ccc(C(N)=O)cc2)nc2c1CCNC2	101.5%
O=C(CN(Cc1ccco1)C1CC1)N1CCCCCC1	130.6%
Cc1cnn(CCNCc2nc(COc3ccc(F)cc3)no2)c1	-9.095%
Cc1ccc2nc(C)c(C)c(C(=O)NCCCn3cnnc3)c2c1	-1.384%
O=c1c2cnc(N3CCCC3)nc2ccn1-c1cccc(C(F)(F)F)c1	0.9271%
CN1CCC(NC(=O)Cc2csc(C(C)(C)C)n2)CC1	-5.316%
CC(C)Cc1nc(OCC(=O)O)c(C#N)c2c1CCC2	-8.981%
CNC(=O)c1cccc(C2CNCCN2C(C)=O)c1 (stereo not given)	-19.14%
Fc1cnc(N2CCc3nnc(COc4ccccn4)n3CC2)nc1.O=C(O)C(F)(F)F	2.887%
Cc1nc(CN(C)c2nccc(N(C)C)n2)cs1	-6.579%
CCN(CC)c1ccc(CNC(=O)c2cccc(C)n2)cn1	13.97%
Cc1cc(C)n(-c2ccc(CNCc3ccc(OC(C)C)cc3)cn2)n1	-13.05%
CC(O)CN1CCN(C(=O)CN(C)c2cnccn2)CC1 (stereo not given)	-17.8%
Cc1ccc(CN2CC[C@@H]3OCCN(Cc4ccncc4)[C@H]3CC2)s1.O=C(O)C(F)(F)F.O=C(O)C(F)(F)F.O=C(O)C(F)(F)F	91.24%
OCCN(Cc1nc(-c2ccc3c(c2)OCO3)no1)CC1CC1	-12.91%
CCOc1ccc(CN2C(=O)CC(C)(C(C)C)C2=O)nc1 (stereo not given)	-23.31%
Fc1ccccc1CN1C[C@@H](OCc2ccncc2)[C@H]2OCCC[C@H]21.O=C(O)C(F)(F)F.O=C(O)C(F)(F)F	11.15%

Structure (SMILES)	Percent Effect
O=C(c1ccc(-n2cnnn2)cc1)N1CCCC(n2ccnc2)C1 (stereo not given)	90.08%
CCC1c2ccccc2CCN1C(=O)c1ccnc(C(=O)OC)c1 (stereo not given)	-12.45%
CC(C)C(C)(C#N)NC(=O)Cn1cc(Cl)cn1 (stereo not given)	-4.371%
N#Cc1c[nH]c(C(=O)N(Cc2ccc(O)cc2)CC2CC2)c1	-16.08%
Cc1c(C(C)Nc2ncnc3sccc23)cnn1C (stereo not given)	-5.704%
CN(C)C(=O)CO[C@H]1CO[C@@]2(CCN(Cc3ccsc3)C2)C1.O=C(O)C(F)(F)F	-11.41%
CN1CCN(C2CCN(c3cnc4ccccc4n3)CC2)C1=O	19.91%
NC(=O)C1(c2cnccn2)CCCN1Cc1ccc(Cl)cc1 (stereo not given)	127.2%
FC(F)(F)c1ccc(-c2c[nH]c([C@@H]3COCCN3)n2)cc1	-4.53%
CC(C)N(C)S(=O)(=O)N(C)Cc1ccc2c(c1)OCO2	-1.448%
O=C(NCc1cccs1)c1nc2c(o1)CN(CC1CC1)C2.O=C(O)C(F)(F)F	-6.948%
CNc1ncc(C(=O)N2CCC3(CC2)Nc2ccccc2NC3=O)cn1	-19.06%
CCOc1ncnc2c1CCN(Cc1csc(C)n1)CC2.O=C(O)C(F)(F)F	7.701%
O=C(Cc1ccc(-n2cccn2)cc1)N1CCCC(n2cccn2)C1 (stereo not given)	7.23%
N#Cc1cccc(S(=O)(=O)NC2CCN(Cc3ccccc3)C2=O)c1 (stereo not given)	-3.444%
CCOCC(C)(C)NC(=O)Nc1cc(F)ccc1OC	-3.533%
O=C(O)C(F)(F)F.O=C(O)C(F)(F)F.O=C1NC2(CCN(Cc3nccs3)CC2)CC1c1ccncc1 (stereo not given)	-14.31%
CC(C)Nc1nc2c(c(NC3CC3)n1)CN(C(=O)c1ccsc1)CC2	4.633%
Cc1ccc(C(=O)NC2CCN(C(=O)Nc3ccncc3)CC2)o1	166.8%
Cc1csc(CN(C)c2cc(C)nc3c(C)c(C)nn23)n1	83.18%
CN(C)C(=O)NC1COC2(CCN(Cc3ccco3)CC2)C1 (stereo not given)	-11.16%
O=C1NCCCC[C@@H]1NC(=O)C1(N2CCCCC2)Cc2ccccc2C1	94.83%
COC(=O)C1CN(Cc2ccc(-c3ccncc3)cc2F)C[C@@H](C)O1 (stereo not given in full)	4.503%
Cc1ccc(C)c(C(O)Cn2cc(Cl)c(=O)[nH]c2=O)c1 (stereo not given)	3.012%
Nc1nccc(N2CCNC(C(=O)NCc3ccccn3)C2)n1 (stereo not given)	-0.8592%

From ChEMBL document CHEMBL3988442, “University of Dundee, Small-Polar-MMV Screening Library” (2021)
